Compounds without any hit were thinned out: in the full panel of roughly 79,000, 15% have a hit. No stated cut-off is given here; in the data, active means growth inhibition above about 70%; inactive means the rest.
Experiments:
[1] = NCI Yeast Anticancer Drug Screen. Data for the rad50 strain (AID 155);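 further: 0% = growth of vehicle-only cultures of the same strain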; conditions: S. cerevisiae rad50 strain growth inhibition; at 50.0 µM; stronger effect = higher value
In short: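 Relative growth inhibition (compound vs vehicle) was measured in yeast with a defined repair-gene alteration.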

[2] = NCI Yeast Anticancer Drug Screen. Data for the mec2-1 strain (AID 157); conditions: S. cerevisiae mec2-1 strain, at 50.0 µM, stronger effect = higher value
In short: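 Mutant yeast (mec2-1) grown with compound; growth inhibition relative to vehicle control reported.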

[3] = NCI Yeast Anticancer Drug Screen. Data for the sgs1 mgt1 strain (AID 161);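 further: 0% = growth of cultures given vehicle only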; conditions: S. cerevisiae sgs1 mgt1 strain, at 50.0 µM, stronger effect = higher value
In short: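 Growth of a repair-deficient yeast mutant was monitored after compound treatment and expressed as inhibition relative to vehicle-treated cultures.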

[4] = NCI Yeast Anticancer Drug Screen. Data for the cln2 rad14 strain (AID 165);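 further: 0% = growth equal to vehicle treated cultures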; conditions: S. cerevisiae cln2 rad14 strain, at 50.0 µM, stronger effect = higher value
In short: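 Readout is yeast growth inhibition versus vehicle-treated controls, using a strain with cln2 and rad14 alterations exposed to compound.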

[5] = NCI Yeast Anticancer Drug Screen. Data for the bub3 strain (AID 167); conditions: S. cerevisiae bub3 mutant strain, at 50.0 µM, stronger effect = higher value
In short: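 Screening used yeast with an engineered genetic alteration affecting cell cycle control. Compound-exposed cultures were compared with vehicle cultures, and reduced growth was taken as inhibition.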

[6] = NCI Yeast Anticancer Drug Screen. Data for the mlh1 rad18 strain (AID 175); conditions: S. cerevisiae mlh1 rad18 strain growth inhibition; at 50.0 µM; stronger effect = higher value
In short: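 Genetically defined yeast (DNA repair-deficient) exposed to compounds; growth inhibition determined relative to vehicle.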

Measured: growth inhibition

COc1ccc(-c2ccc(OC)cc2)cc1
inactive: [1] 2.9% | [2] -2.75% | [3] -3.8% | [4] -0.65% | [5] 21.4% | [6] 3%

CC1=NN(C(=O)Cc2ccccc2)C(=O)/C1=C\c1ccco1
inactive: [1] -37.9% | [2] -37.4% | [3] -47.9% | [4] -13.8% | [5] -25.9% | [6] -55.9%

C#CC1(NC(=O)c2ccccc2C(=O)Nc2cccc(C(F)(F)F)c2)CCCCC1
inactive: [1] -12.9% | [2] -19.1% | [3] -14.2% | [4] 11.3% | [5] -20.1% | [6] -14.2%

O=[N+]([O-])c1ccc(OCc2ccccc2)c(Cl)c1
inactive: [1] -4.2% | [2] 17.1% | [3] 25.9% | [4] -13.8% | [5] 46.3% | [6] 30.4%

COc1cc(OC)c(NC(=O)ON2C(=O)c3ccccc3C2=O)cc1Cl
inactive: [1] 8.2% | [2] -1.75% | [3] -2.3% | [4] 11.8% | [5] 0.5% | [6] 24.6%

O=C(Nc1ccc(Br)cc1)Oc1ccc(Cl)cc1C(=O)c1ccccc1
inactive: [1] 38% | [2] 8.5% | [3] 19.1% | [4] 29.5% | [5] 41.8% | [6] 20.5%

CC(=O)CCC(=O)OCc1ccccc1
inactive: [1] 35.1% | [2] 7.75% | [3] 1.3% | [4] 10.3% | [5] -3% | [6] 4.2%

CCOC(=O)c1c2c(nc3c1CCCC3)CCCC2
inactive: [1] 3.2% | [2] 3.45% | [3] -1.6% | [4] -1.05% | [5] 7.4% | [6] -24.9%

OCc1cc2ccccc2c2c3c(ccc12)OCO3
inactive: [1] 39.9% | [2] 4.6% | [3] 20.7% | [4] -37.9% | [5] -1.05% | [6] 15.9%

CC1=C(C)C2C3C(=O)NC(=O)C3C1C1C3C(=O)NC(=O)C3C21 (configuration not stated)
inactive: [1] -21.8% | [2] -7.75% | [3] 7.3% | [4] -12.8% | [5] 10.1% | [6] 17.1%

COC(=O)Cc1ccccc1-n1nccc1S(C)=O (configuration not stated)
inactive: [1] 10.2% | [2] -5.05% | [3] 14.3% | [4] -7.65% | [5] 8.6% | [6] 7.45%

COC(=O)CNC(=O)C1CSC(C)(C)N1C=O (configuration not stated)
inactive: [1] -5.25% | [2] -9.85% | [3] 10.2% | [4] 2.4% | [5] 47.9% | [6] -6.2%

CN(C)c1cccc2c1C(=O)C=CC21c2ccc(N(C)C)c3c(N(C)C)ccc(c23)C(c2ccccc2)C1c1ccccc1 (configuration not stated)
inactive: [1] -6.15% | [2] -11.4% | [3] -4.55% | [4] -27.3% | [5] -31.6% | [6] -8.75%

COC(=O)c1cc2c(o1)Sc1ccccc1NC2=O
inactive: [1] -4.3% | [2] -29.9% | [3] -12.6% | [4] 3.65% | [5] -8.55% | [6] 10.7%

CCOCC1OCCCO1
inactive: [1] -13.5% | [2] 12.4% | [3] 1.6% | [4] -9.85% | [5] -10% | [6] 7.15%

C/C=C/C(=O)OCCC[N+](C)(C)C
inactive: [1] 8.8% | [2] 12.3% | [3] 2.8% | [4] -0.95% | [5] 13.9% | [6] -23.8%

CCCC(O)C(C)(C)[N+](=O)[O-] (configuration not stated)
inactive: [1] 60.9% | [2] 5.45% | [3] 12.9% | [4] -2.85% | [5] 8% | [6] 9.95%

Cc1cc(C)n(-c2nnc(-n3nc(C)cc3C)c3ccccc23)n1
inactive: [1] -12.4% | [2] -1.75% | [3] -21.6% | [4] -5.45% | [5] -5.5% | [6] -3.9%

O=C(O)C(Cc1ccccc1)c1ccc(Cl)cc1 (configuration not stated)
inactive: [1] 38.1% | [2] 27.3% | [3] 43.1% | [4] 20.6% | [5] 41.8% | [6] 25.9%

O=S(=O)(N/N=C/c1c(Cl)cccc1Cl)c1ccccc1
inactive: [1] 18.9% | [2] 12.1% | [3] 11.9% | [4] -9.35% | [5] 9.65% | [6] 31.5%

COc1ccccc1/C=C/C(=O)c1ccccc(=O)c1O
inactive: [1] -9% | [2] -5.05% | [3] -4.35% | [4] -23.4% | [5] -1.05% | [6] -11.2%

CCOC(=O)C1(Cc2ccc3c(c2)CCC3)Cc2cc3c(cc2C1=O)CCC3 (configuration not stated)
inactive: [1] -11.1% | [2] -28.1% | [3] -17.9% | [4] 19.1% | [5] 14.2% | [6] -2.55%

— PubChem BioAssay (NCI)
